Each structure is given as a SMILES string. This is part of a sample that, as a whole, favours compounds with a hit. Of some 83,000 tested, about 20% had one in any assay.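 Testing used 96-well plates and a 48-hour single-concentration exposure. Example: -40 means 40% of the starting cells died.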 A number with no mark means an inactive call. The source made the active and inactive calls. Rule for the calls: active = growth percent below 10; inactive = the rest.

Holding throughout (assay): NCI-60 one-dose screen, 48 h (100 = growth as untreated, 0 = no growth, -100 = all killed)
Common to all, as to settings: 10 µM unless noted

For experiment [1], the system named is SR leukemia.
The subject of experiment [2] is RPMI-8226 leukemia.
Experiment [3] concerns OVCAR-8 ovarian.
In experiment [4] the test system is OVCAR-5 ovarian.
For experiment [5], the system named is OVCAR-4 ovarian.
Experiment [6] concerns SK-OV-3 ovarian.
The test system of experiment [7] is IGROV1 ovarian.
In experiment [8] the test system is OVCAR-3 ovarian.
The subject of experiment [9] is HS 578T breast.
In experiment [10] the test system is NCI/ADR-RES ovarian.

As for `O=S(=O)(NCCNc1cc(-c2cn(-c3ccccc3)nc2-c2cccc(O)c2)ccn1)c1ccccc1`, the growth was 11.7% in experiment [1]; 32.7% in experiment [2]; 49.8% in experiment [3]; 92.1% in experiment [4]; 56.3% in [5]; 69.5% in experiment [6]. In addition, the growth is 57.1% in experiment [7], 63.3% in [8], 45.2% in [9] and 43.9% in [10].

Take `O=C1CCC/C=C\C[C@H]2C=C(Cl)C(=O)/C2=C/C[C@H](CCCCC(F)(F)F)OC(=O)CCC/C=C\C[C@H]2C=C(Cl)C(=O)/C2=C/C[C@H](CCCCC(F)(F)F)O1`: the growth in experiment [1] was -14.6% [7.5 µM] (active); in experiment [2] it was -14.9% [7.5 µM] (active); in experiment [3], -4.7% [7.5 µM] (active); in experiment [4] it was -33.6% [7.5 µM] (active); in experiment [5], 19.7% [7.5 µM]; in [6], -2.87% [7.5 µM] (active). In addition, the growth was -48.2% [7.5 µM] (active) in [7], -81.3% [7.5 µM] (active) in experiment [8], 21.8% [7.5 µM] in experiment [9] and 12.5% [7.5 µM] in [10].

Regarding `CC(C)(C)c1ccc(OCCCCCCCN2CCNCC2)cc1`, the growth in experiment [1] was -10.4% (active); in [2], -17% (active); in experiment [3] it was 71.3%; in experiment [4], 68.5%; in experiment [5], 54%; in [6], 81.5%. In addition, the growth is 52% in experiment [7], 62% in [8], 24.9% in experiment [9] and 71.7% in experiment [10].

Take `Cc1csc(Nc2nc(-c3ccc(Cl)cc3)nc(C(Cl)(Cl)Cl)n2)n1`: the growth in experiment [1] is 57%; in experiment [2] it was 76.7%; in experiment [3], 89.9%; in experiment [4], 99%; in [5], 95.5%; in experiment [6], 94.1%. Also, the growth was 102% in [7], 67% in experiment [8], 101% in experiment [9] and 91.3% in experiment [10].

Turning to `Cc1cc2nc3c4cc([N+](=O)[O-])cc([N+](=O)[O-])c4n(CCN(C)C)c3nc2cc1C`, the growth was 5.05% (active) in experiment [1]; 67.5% in [2]; 61.4% in [3]; 87.8% in [4]; 90.8% in experiment [5]; 90.2% in [6]. Further, the growth was 60.2% in experiment [7], 92.6% in experiment [8], 90.2% in [9] and 57.8% in experiment [10].

On to `COC(=O)CCCCCn1c2ccccc2c2c3c(c4c5ccccc5[nH]c4c21)C(=O)N(O)C3=O`, for which the growth in experiment [1] was 11.3%; in experiment [2] it was 22.4%; in [3] it was 31.2%; in [4], 86.6%; in experiment [5], 57.5%; in experiment [6], 70.2%. Besides, the growth in experiment [7] was 19.5%; in [8], 33.2%; in experiment [9], 84.5%; in experiment [10] it was 23.1%.

For the compound `C/C(=N\Nc1ccc2ccccc2n1)c1ccccn1`, the growth was 6.18% (active) in experiment [1]; 1.84% (active) in experiment [2]; 6.43% (active) in experiment [3]; 24% in [4]; 21.2% in experiment [5]; 24.7% in [6]. In addition, the growth was -2.71% (active) in experiment [7], 8.54% (active) in [8], 49% in experiment [9] and 1.66% (active) in experiment [10].

`CC(=O)Nc1cc(F)cc(C(F)(F)F)c1Cl`: the growth was 101% in experiment [1]; 105% in experiment [2]; 105% in [3]; 96.2% in experiment [4]; 98.1% in [5]; 106% in experiment [6]. The growth in experiment [7] was 100%; in experiment [8], 104%; in [9], 88.2%; in experiment [10], 96.1%.

On to `COC(=O)[C@]12CC[C@@H](C)[C@H](C)[C@@H]1C1=CC(=O)[C@@H]3[C@@]4(C)C[C@@H](OC(C)=O)[C@H](OC(C)=O)[C@@](C)(COC(C)=O)[C@@H]4C(=O)C[C@@]3(C)[C@]1(C)CC2`, for which the growth in experiment [1] was 29.1%; in [2], 3.4% (active); in experiment [3], 10.4%; in experiment [4], 84.4%; in experiment [5], 60.4%; in experiment [6], 76.4%. Further, the growth in [7] is 61.4%; in experiment [8] it was 40.2%; in [9], 75.9%; in [10], 13.2%.

As for `COc1cc(-c2c(C#N)c(-c3cccs3)nc3c2c(-c2ccccc2)nn3-c2ccccc2)ccc1O`, the growth in experiment [1] was 60.5%; in [2] it was 94.3%; in experiment [3] it was 84.2%; in experiment [4], 95.4%; in [5] it was 83.5%; in experiment [6], 82.7%. Also, the growth in experiment [7] was 91.3%; in experiment [8], 101%; in experiment [9], 78.6%; in [10], 88.9%.

For the compound `O=S(=O)(NCCNc1cc(-c2cn(-c3ccccc3)nc2-c2cccc(O)c2)ccn1)c1ccc(Br)cc1`, the growth was 5.3% (active) in [1]; 13% in experiment [2]; 25% in experiment [3]; 50% in experiment [4]; 40.7% in [5]; 45.8% in experiment [6]. Besides, the growth is 49.6% in experiment [7], 34.7% in experiment [8], 24.8% in experiment [9] and 25.5% in experiment [10].

Regarding `COc1ccc(-c2cc(=O)oc3ccc(Cl)cc23)cc1F`, the growth in experiment [1] was 11.2%; in [2], 28.1%; in experiment [3], 20.3%; in experiment [4] it was 54.7%; in experiment [5], 55.9%; in [6], 0.514% (active). Also, the growth in experiment [7] was 43.1%; in [8], 6.02% (active); in experiment [9] it was 20.1%; in experiment [10], 6.24% (active).

As to `COc1cc2c(cc1-c1c(C)noc1C)ncc1nc(C3CCCCC3)n([C@@H](C)COC(F)F)c12`, the growth in experiment [1] is 14.5%; in experiment [2], 13.3%; in experiment [3] it was 39.1%; in experiment [4], 76.6%; in experiment [5] it was 41.8%; in experiment [6] it was 4.85% (active). Also, the growth is 43.8% in experiment [7], 35.6% in experiment [8], 14.3% in [9] and 37% in experiment [10].

The values are drawn from PubChem BioAssay (NCI).
